From PubChem BioAssay AID2716 (Broad Institute, 2010)
In all, about 320,000 compounds went through this assay and about 3,300 (1%) were called active. This is one part of a sample in which actives are shown more often than they occur.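 How the source made its calls: active means every valid replicate shows activation above 250% relative to neutral control wells; inactive means the rest, any valid replicate at or below 250%.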

Assay: restored growth of temperature-sensitive Mot1-301 yeast – S. cerevisiae, ATP luminescence, 38.5C, SUMOylation pathway inhibitor project, primary screen (AID 2716)
Settings: S. cerevisiae Mot1-301 growth rescue, at 18.8 µM, hits give high values
In the case of O=c1c2ccccc2nc(-c2ccccc2)n1-c1ccccn1, the growth rescue was -8.46% (inactive).
With CCCC(C)n1[nH]c(=O)c2c1NC(=O)CSC2c1ccc(OC)c(OC)c1 (stereo not given) the growth rescue was -11.2% (inactive).
In the case of COc1ccc(-n2c(O)c(C(C)=Nc3ccc4c(c3)CCC4)c(=O)[nH]c2=O)cc1, the growth rescue was -1.78% (inactive).
With Cc1ccc(-n2c(-c3ccc([N+](=O)[O-])cc3)nc3ccccc3c2=O)cc1 the growth rescue was 30.7% (inactive).
With COc1ccc(N=Cc2c(O)n(C)c(=O)[nH]c2=O)cc1 the growth rescue was 842% (active).
With CCOP(=O)(OCC)C(O)c1ccc(OC)cc1OC (stereo not given) the growth rescue was -5.29% (inactive).
In the case of COc1ccccc1-n1c(O)c(C=NC2CC2)c(=O)[nH]c1=O, the growth rescue was -17.5% (inactive).
For CC(Cc1ccccc1)NCCC(c1ccccc1)c1ccccc1 (stereo not given), the growth rescue was -27.1% (inactive).
With COc1ccc(-n2c(-c3ccccc3)nc3ccccc3c2=O)cc1 the growth rescue was 524% (active).
For O=C(Nc1cccc2ccccc12)N1CCC2(CC1)OCCO2, the growth rescue was 2.67% (inactive).
In the case of c1ccc(CCN2CCC3(CC2)OCCO3)cc1, the growth rescue was 313% (active).
For COc1ccccc1OC(=O)c1ccc(C)c(S(=O)(=O)N2CCOCC2)c1, the growth rescue was -7.94% (inactive).
In the case of CC(=NCc1ccc2c(c1)OCO2)c1c(O)[nH]c(=O)[nH]c1=O, the growth rescue was -26.7% (inactive).
For O=C(c1ccccc1[N+](=O)[O-])N1CCC2(CC1)OCCO2, the growth rescue was -11.1% (inactive).
In the case of C[C@@]1([C@@H](NP(=O)(c2ccccc2)c2ccccc2)c2ccccc2)C[C@H]1CCO, the growth rescue was 28.7% (inactive).
